Data reported in PubChem BioAssay AID652104 (National Center for Advancing Translational Sciences (NCATS), 2013).
Several values for one entry are separate records, joined by “and”; a condition that tells them apart may be missing. Equal values may be shown once. Hit rate of the full screen: of about 410,000 compounds, about 7,200 (1.8%) were called active. Roughly 7% stayed inconclusive and do not appear here. Calls follow the shape of the dose curve; as a rule, active = well fitted activation curve with a large enough effect; inconclusive = small, poorly fitted or top-dose-only effect, or another doubt; inactive = no such curve, though single readings can be large or run the other way. Only a selection was taken, and actives are over-represented in it overall. Some structures have more than one record in an assay (separate samples or runs), and their calls can disagree.

Experiment: qHTS of TDP-43 Inhibitors; also: nearly all actives have a fitted effect of over 50% in size; as to growth rescue (activation): % of control where 0% means no effect
Conditions: TDP-43 expressing yeast growth rescue, BacTiter-Glo, 24 h; series mostly up to 46.1 µM; growth rescue (activation): at the top concentration
In short: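 In this qHTS, compounds that restore growth of yeast expressing TDP-43 appear as activators. Cells (OD600=0.02, galactose medium, raffinose-pregrown) are incubated with compound 24 hr at 30 deg C and growth is quantified by BacTiter-Glo.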
Potency is read from the fitted curve at half-maximal effect.

SMILES | Potency | growth rescue (activation)
O=C(COc1ccc(Cl)cc1)Nc1ccccc1OCc1cc(=O)n2ccccc2n1 |  | 12.3% (inactive)
Cc1ccccc1NC(=O)CN1C(=O)C(C)(C)c2ccccc21 |  | 21.2% (inactive)
COc1cc(NC(=O)c2cc([N+](=O)[O-])ccc2Br)ccc1NC(=O)c1ccco1 | 10 µM (active) | 
COc1ccc(OC)c(CCNC(=O)c2nn(C)c3c2CS(=O)(=O)c2ccccc2-3)c1 |  | 17.4% (inactive)
CCc1ccccc1NS(=O)(=O)c1ccc2nc(-c3ccccc3)[nH]c2c1 |  | 23% (inactive)
Oc1c(C(c2ccccc2Cl)N2CCOCC2)sc2nc(-c3ccco3)nn12 (centres undefined) |  | 3.8% (inactive)
O=C(CSc1nccn1-c1ccc(F)cc1)Nc1cccc2ccccc12 | 17.8 µM (active) | 
COc1ccc(C)cc1-n1c(-c2ccc(C)cc2)cc2c1CC(C)(C)CC2=O |  | 6.79% (inactive)
CCCc1nc2c3ccccc3ccn2c1Cc1ccccc1C(F)(F)F |  | -67.8% (inactive)
Cc1ccccc1-n1c(=O)c2ccccc2n(Cc2ccc(F)cc2)c1=O |  | 0% (inactive)
Cc1ccc(C)c(Cn2c(C(=O)O)c(CNCc3cccs3)c3ccccc32)c1 |  | 15.9% (inactive)
Cc1ccc(C)c(N2CCN(C(c3ccccc3)c3nnc(-c4ccccc4)o3)CC2)c1 (centres undefined) |  | 20.5% (inactive)
O=C(CSc1nccn1Cc1ccc(Cl)cc1)NCc1ccccc1 |  | 9.99% [at 9.22 µM] (inactive)
COc1ccccc1-c1n[nH]c2c1[C@H](C)CC[C@H]2C(C)C | 25.1 µM (active) | 
COc1ccccc1NC(=O)c1oc2ccccc2c1NC(=O)COc1ccccc1OC |  | 13.7% (inactive)
Cc1nc2nc3c(cn2n1)C(=O)CC(c1ccccc1)C3 (centres undefined) |  | 13.9% (inactive)
CCC(=O)N1CCc2cc(S(=O)(=O)NC(Cc3ccccc3)C(=O)NCc3ccc(C)cc3)ccc21 (centres undefined) |  | 6.31% (inactive)
COc1ccccc1CN(C)C(=O)c1cc2ccccc2o1 |  | 20.2% (inactive)
Cc1ccc(NC(=O)CN2C(=O)CC(C)Sc3ccccc32)c(C)c1 (centres undefined) | 17.8 µM (active) | 
O=C(O)C1CCN(c2ccc([N+](=O)[O-])cc2[N+](=O)[O-])CC1 |  | -6.44% (inactive)
O=C(N/N=C\C1CC=CCC1)c1ccc(Br)o1 (centres undefined) |  | 11.6% (inactive)
O=C(COC(=O)c1cccc(Cl)c1Cl)NC1CCCCCC1 |  | 5.99% (inactive)
COc1cc(C(=O)N2CCN(C(=O)COc3cccc(C)c3)CC2)cc(OC)c1OC |  | 9.38% (inactive)
Cn1nccc1C(=O)NC1CCCc2c1cnn2-c1ccc(F)cc1F (centres undefined) |  | 10.7% (inactive)
CC(C)OP(=O)(OC(C)C)C(Nc1ccccc1)c1cccc([N+](=O)[O-])c1 (centres undefined) |  | -9.78% (inactive)

SMILES | Potency | growth rescue (activation)
O=C(CSCc1ccc([N+](=O)[O-])cc1)Nc1cccc(C(=O)Nc2ccccc2C(=O)O)c1 |  | -13.9% (inactive)
COc1cccc(CNC(=O)c2ccc3c(c2)sc2nc(-c4cccc(OC)c4)cn23)c1 |  | 11.4% (inactive)
O=[N+]([O-])c1ccc2c(c1)Nc1nc3ccccc3nc1N2 | 22.4 µM (active) | 
CCC(=O)Nc1ccc2nc(SCC(=O)N3CCc4ccccc43)sc2c1 |  | -8.25% (inactive)
CCOC(=O)c1cnc(SCC(=O)Nc2ccccc2C(=O)OC)nc1N | 22.4 µM (active) | 
CCOc1cc(/C=N/O)cc(Br)c1OC | 11.2 µM (active) | 
O=C(NC1CC(=O)N(c2ccc(Cl)cc2)C1)C1CCCC1 (centres undefined) | inactive | 
Clc1cccc(-c2nc(NCC3CCCO3)c3ccccc3n2)c1 (centres undefined) | 12.6 µM (active) | 
Clc1ccc(C2=CSC3=Nc4cccc5cccc(c45)N23)cc1 | 17.8 µM (active) | 
COc1ccc(C(=O)NCC2CCCCC2)cc1S(=O)(=O)N1CCCC1 |  | 4.93% (inactive)
Cc1ccccc1CNC(=O)CCCn1nc(C)c2sc3ccccc3c2c1=O |  | 2.7% (inactive)
Cc1ccccc1-c1csc(C(O)c2cccc(Cl)c2)n1 (centres undefined) |  | 8.26% (inactive)
COc1ccc(CNc2nc(-c3ccc(Cl)cc3)cc(C(F)(F)F)n2)cc1 |  | 23.9% (inactive)
CC(C)c1ccc(NC(=O)c2ccc(Cn3nc(N4CCN(c5ccccc5)CC4)ccc3=O)o2)cc1 |  | 4.85% (inactive)
CCOc1ccccc1C(=O)Nc1ccc2c(c1)N(C)C(=O)c1ccccc1S2 |  | 10.1% (inactive)
Cc1cc(C)cc(OCC(=O)Nc2nc(-c3ccc(F)cc3)ns2)c1 |  | 6.88% (inactive)
COc1cc(OC)c(NC(=O)N2CC3CCCN3c3ccccc32)cc1Cl (centres undefined) |  | 18.7% (inactive)
O=C(N/N=C\c1ccc(-c2ccc(Cl)c(Cl)c2)o1)C(=O)N1CCCC1 |  | 14.6% (inactive)
Cc1c(NC(=S)NC(=O)CCc2ccccc2)c(=O)n(-c2ccccc2)n1C |  | -15.5% (inactive)
Cc1ccccc1CNC(=O)CSc1nnc(C)c2c(C)n(-c3ccccc3)nc12 |  | -0.0928% (inactive)
CC1(C)Cc2ccccc2/C(=C/C(=O)c2ccccc2)N1 | 12.6 µM (active) | 
Cc1cc(Br)cn2c(Cc3cccc(F)c3)c(-c3cccc(Br)c3)nc12 |  | 0% (inactive)
COc1ccc(NC(=O)c2ccco2)cc1NC(=O)COc1ccc(C)c(C)c1 |  | 19.3% (inactive)
CC1(C(=O)NCc2ccco2)Cc2c(-c3ccc4c(c3)OCO4)ccnc2O1 (centres undefined) |  | 23.5% (inactive)
CCN(c1ccc(Cl)cc1)S(=O)(=O)c1nnc(NC(=O)c2ccco2)s1 |  | 7.64% (inactive)

SMILES | Potency | growth rescue (activation)
O=C(c1ccco1)n1nc(-c2ccc(Cl)cc2)nc1NCc1ccccc1 |  | 5% (inactive)
O=C(CNC(=O)OCc1ccccc1)NC1CCCCNC1=O (centres undefined) |  | -16.7% (inactive)
O=C(c1ccc(N2CCOCC2)c([N+](=O)[O-])c1)N1CCN(S(=O)(=O)c2cccs2)CC1 |  | 1.03% (inactive)
O=[N+]([O-])c1ccc(CN2CC(N3CCC(c4ccccc4)CC3)CS2(=O)=O)cc1 (centres undefined) | 25.1 µM (active) | 
Cc1ccc(C(=O)Nc2cc3c(cc2N2CCCC2)n(C)c(=O)c(=O)n3C)cc1 |  | -6.47% (inactive)
O=C(NC1CC(=O)N(c2ccc(F)cc2)C1)c1ccc(S(=O)(=O)N2CCCC2)cc1 (centres undefined) |  | 24.6% (inactive)
O=C(NCCc1ccc(Cl)cc1)c1ccc2nc(CCc3ccccc3)oc2c1 |  | 11.6% (inactive)
Brc1ccc2c(c1)NC(c1cccnc1)=NC(c1ccccc1)=N2 | 35.5 µM (active) | 
CCCCCn1c(=O)c(C(=O)OCC)c(Cl)c2ccccc21 |  | -8.57% (inactive)
CCc1cc(C(c2ccccc2OC)N2CCOCC2)c(NC(=O)c2ccccc2)s1 (centres undefined) | 20 µM (active) | 
COc1ccc(SCc2cc(=O)c3ccc(C)c(C)c3[nH]2)cc1 |  | 16% (inactive)
COc1cccc(N2CCN(S(=O)(=O)c3ccc4c(c3)CCCN4C(C)=O)CC2)c1 |  | 14.5% (inactive)
Cc1ccc(C(=O)OCC(=O)NC2CCCCCCC2)cc1C |  | 17.2% (inactive)
COc1ccc(OC)c(CCNC(=O)CCCn2c(=O)c3cccn3c3cccnc32)c1 |  | 9.05% (inactive)
O=C1CC(c2cccc(Cl)c2)CC(O)=C1C=Nc1ccccc1 (centres undefined) |  | -2.18% (inactive)
COc1ccccc1-c1cc2nc(C)c(CCC(=O)NC3CCCCC3)c(C)n2n1 |  | 15.4% (inactive)
COc1cc(OC)cc(-c2nc3nc(C)c(CCC(=O)Nc4ccccc4)c(C)n3n2)c1 |  | 1.76% (inactive)
CC(C)c1ccc(NC(=O)C2CCN(c3nc(-c4ccc(C(C)C)cc4)no3)CC2)cc1 |  | 15.4% (inactive)
CCOc1cccc(NC(=O)c2ccc(F)c(S(=O)(=O)N(CC)c3cccc(C)c3)c2)c1 |  | 10.1% (inactive)
CCOc1ccc(-n2nc3ccc(NC(=O)c4ccc(OC)c(Cl)c4)cc3n2)cc1 |  | 10.4% (inactive)
CCOC(=O)c1ccc(NC(=O)Cn2cc(S(=O)(=O)Cc3ccccc3F)c3ccccc32)cc1 |  | 19% (inactive)
CC(C)NS(=O)(=O)c1ccc(NC(=O)C2CCCCC2)cc1 |  | -2.1% (inactive)
O=C(Nc1cc(C(F)(F)F)ccc1Cl)c1ccc2c(c1)CCN2S(=O)(=O)c1ccccc1 |  | 0.492% (inactive)
Cc1ccsc1CN(C(=O)c1oc2ccc(Br)cc2c1C)C1CCS(=O)(=O)C1 (centres undefined) |  | 32.2% (inactive)
Cc1cccc(CNS(=O)(=O)c2ccc(-c3cnc(C4CC4)o3)cc2)c1 | inactive and 12.6 µM (active) | 

SMILES | Potency | growth rescue (activation)
COc1ccc(C2CC(=O)C=C(NCC3CCCO3)C2)cc1 (centres undefined) |  | 3.96% (inactive)
CC(NC(=S)Nc1ccccc1)C1COc2ccccc2O1 (centres undefined) | 12.6 µM (active) | 
COc1ccc(N2CCN(c3cc(C)nc4nncn34)CC2)cc1 |  | 4.9% (inactive)
CCOC(=O)c1cc(-c2ccccc2)n(CCC(=O)Nc2ccccc2CC)c1C |  | -0.302% (inactive)
O=S(=O)(c1ccc(Br)c2ccccc12)N1CCOCC1 | 14.1 µM (active) | 
CCCCc1c(-c2ccc(Br)cc2)ncn1CCc1ccccc1OC |  | 43.7% (inactive)
O=C(NCc1ccc2c(c1)CCN2C(=O)c1ccccc1)Nc1cc(F)ccc1F |  | -15.6% (inactive)
OCc1cnc(SCc2ccc(F)cc2)n1Cc1ccc(F)cc1 |  | -17.8% (inactive)
COc1ccccc1CN1CCC(CNC(=O)c2cnn(-c3ccccc3Cl)c2C2CCN(C(=O)OC(C)(C)C)CC2)CC1 |  | 23.3% (inactive)
CCC(=O)Nc1cccc(-c2nc3cc(C)ccc3o2)c1 | 14.1 µM (active) | 
COc1cccc(C(c2c(O)cc(C)n(Cc3ccco3)c2=O)N2CCN(c3ccccc3)CC2)c1 (centres undefined) |  | 16.2% (inactive)
COc1cc(NC(=O)CSc2ccc(-c3cccnc3)nn2)cc(OC)c1 |  | -17.4% (inactive)
CCC(C)NC(=O)c1cc(Cl)ccc1OC (centres undefined) |  | 4.16% (inactive)
CCn1c2ccccc2c2cc(CN3CCN(Cc4cccc(Cl)c4)CC3)ccc21 |  | 6.14% (inactive)
COC(=O)c1ccc2nc(-c3ccc(F)cc3)c(Cc3ccc(C)cc3)n2c1 |  | 25.1% (inactive)
NC(=O)CSc1c[nH]c2ccccc12 |  | -0.941% (inactive)
O=C(c1c(F)cccc1Cl)N1CCN(S(=O)(=O)c2ccc3c(c2)OCCCO3)CC1 | 14.1 µM (active) | 
O=S(=O)(c1ccc(Br)cc1)c1nnn2c1nc(NC1CCCCCC1)c1sccc12 |  | -1.95% (inactive)
CCOC(=O)c1ccc2c(c1)N(Cc1cccc(OC)c1)C(=O)c1ccccc1S2(=O)=O |  | 11.1% (inactive)
CN(C(=O)CSc1nc2ccc(NC(=O)COc3ccccc3)cc2s1)c1ccccc1 |  | 27.4% (inactive)
CCOc1ccc(CNC(=O)c2cc(-c3ccc(Cl)s3)nc3ccccc23)cc1 |  | 22.8% (inactive)
CCCCCn1c(=O)[nH]c2cc(C(=O)NCCN(C)CCCC)ccc2c1=O |  | 20.9% (inactive)
COc1cc(NC(=O)Cn2nc(-c3ccc(C)c(C)c3)ccc2=O)cc(OC)c1 |  | 14.8% (inactive)
O=C(Nc1ccc2oc(-c3ccc(O)c(Br)c3)nc2c1)c1cc2ccccc2o1 |  | -9.23% (inactive)
